In PubChem BioAssay AID651661 (Broad Institute, 2012) one finds inhibition data, which are given here for 66 molecules.

Hit rate of the full screen: of about 350,000 compounds, about 2,300 (0.66%) were called active. The entries come from a sample that favours actives as a whole. A number with no mark means an inactive call.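 Rule for the calls: active = mean inhibition of at least 50% after viability correction, with every replicate also passing that limit; inconclusive = mean reaches 50% but only one of two replicates passes; inactive = the rest.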

This test in a line: blockers of EWS/Fli transcriptional output – A673 cells, NR0B1 luciferase, luminescence, MLPCN library, primary screen (AID 651661).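 Note: firefly luciferase signal divided by Alamar Blue viability fluorescence both relative to DMSO.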 As to conditions: A673 NR0B1-luciferase reporter, viability-normalised; at 12.6 µM; stronger effect = higher value. (In a reporter assay the amount or activity of a reporter protein is the signal.)
Consider `CS(=O)(=O)N1CC2(C1)[C@H](c1ccccc1)[C@H](CO)N2Cc1ccc(F)cc1`, for which the inhibition (in general, the change of the read-out against control, counted positive when it falls) was -3.95%. On to `C[C@@H]1CCCCO[C@@H](CN(C)C(=O)Nc2ccc3c(c2)OCO3)[C@H](C)CN([C@H](C)CO)C(=O)c2cc(NC(=O)CCCN(C)C)ccc2O1`, for which the inhibition was -6.47%. For `CO[C@H]1CN(C)C(=O)c2cc(NC(=O)c3cnccn3)ccc2OC[C@@H](C)N(CC2CC2)C[C@@H]1C` the value was -6.87%; for `CC(=O)Nc1ccc2c(c1)C(=O)N(C)[C@H]1CC[C@H](CC(=O)NCc3ccccc3Cl)O[C@H]1CO2`, -1.68%; for `C[C@@H]1CN([C@H](C)CO)C(=O)Cc2cc(NC(=O)Nc3cccc4ccccc34)ccc2O[C@@H]1CN(C)Cc1ccc(C(F)(F)F)cc1`, -4.39%. For `COc1cccc(-c2ccc3c(c2)[C@@H]2[C@@H](CCN2C(=O)CN2CCOCC2)[C@H](CO)N3)c1` the value was -6.11%; for `CC(=O)N1[C@H](CO)[C@H](c2ccc(-c3ccccc3)cc2)[C@H]1CNC(=O)NC(C)C`, 0.423%; for `CCC(=O)N1CC2(CN(Cc3ccc(Cl)cc3)C2)c2c([nH]c3cc(OC)ccc23)[C@@H]1CO`, -10.6%.

Turning to `COc1ccc2c3c([nH]c2c1)[C@@H](CO)N(C(=O)CN1CCOCC1)CC31CCN(C)CC1`, the inhibition was -7.25%. With `CC(C)OCCCNC(=O)CN1C(=O)/C(=C/c2ccccc2F)Oc2ccccc21`, the inhibition is -9.7%. For `CC(=O)N1[C@H](C(=O)N(C)C)[C@@H](CO)[C@@H]2Cn3c(ccc(-c4ccccc4)c3=O)[C@@H]21`, the inhibition was 0.262%. Regarding `CCNC(=O)Nc1ccc2c(c1)C(=O)N(C)[C@H]1CC[C@@H](CC(=O)N[C@H](C)c3ccccc3)O[C@@H]1CO2`, the inhibition is 0.627%. For `C[C@H](CO)N1C[C@H](C)[C@@H](CN(C)CC2CC2)OCCCC[C@H](C)Oc2ccc(NC(=O)Cc3ccccc3)cc2C1=O` the value was 32%; for `C=CCn1c(C)cc(C2=NNC(=NCC)SC2)c1C`, 91.7% (active). `CC(C)CNC(=S)Nc1ccc(F)cc1`: the inhibition was 86.6% (active). For `COCC(=O)Nc1ccc2c(c1)C(=O)N(C)C[C@H](OC)[C@@H](C)CN(CCc1ccccc1)[C@@H](C)CO2` the value was 2.64%. For `CCn1c(/C=N/NC(=O)c2ccc(OC)cc2)nc2ccccc21` the value was 75.2% (active). For `C[C@H](CO)N1C[C@H](C)[C@@H](CN(C)S(=O)(=O)c2ccc([N+](=O)[O-])cc2)OCc2ccccc2-c2c(n(C)c3ccccc23)C1=O` the value was 14.6%; for `C[C@@H]1CN([C@@H](C)CO)S(=O)(=O)c2ccc(-c3ccc(C(=O)N(C)C)cc3)cc2O[C@@H]1CN(C)C(=O)Cc1ccccn1`, -2.65%. For `C[C@H](CO)N1C[C@H](C)[C@H](CN(C)C(=O)NC2CCCCC2)Oc2ccc(NC(=O)CCCN(C)C)cc2CC1=O`, the inhibition was -7.51%. For `COc1ccc(-c2cc(NC=O)c3ncc(-c4ccccc4)n3c2)cc1OC` the value was 12.5%; for `O=C(Cc1ccccn1)N1CC(=O)N2[C@H](CO)[C@H](c3ccc(C#CCC4CCCC4)cc3)[C@@H]2C1`, -3.29%; for `CCOc1ccc(C(=O)NC(=S)Nc2ccc(N3CCOCC3)c(Cl)c2)cc1[N+](=O)[O-]`, 72% (active). For `CCC(=O)N1CC(=O)N2[C@@H](CO)[C@@H](c3ccc(C#CC4CCCC4)cc3)[C@@H]2C1` the value was 9.48%. As for `N#C[C@@H]1[C@@H](c2ccc(C#Cc3cccc(F)c3)cc2)[C@@H](CO)N1C(=O)C1CCC1`, the inhibition is -10%.

`C[C@H]1CN([C@@H](C)CO)C(=O)Cc2cc(NC(=O)CCCCCC(=O)Nc3ccccc3N)ccc2O[C@@H]1CN(C)Cc1ccncc1`: the inhibition was -9.64%.

For `COc1ccc(/C=C/C(=O)OCC(=O)NC2CCCCCC2)cc1OC`, the inhibition was -1.04%. The same measure for `C[C@@H]1CCCCO[C@@H](CN(C)Cc2ccncc2)[C@H](C)CN([C@H](C)CO)C(=O)c2cc(NC(=O)CCC(F)(F)F)ccc2O1`: -2.85%. The same measure for `CCOc1ccc(OCc2cccc(C(=O)N(CC)CC)c2)cc1`: 67.8% (active); for `CCn1c(SCC(=O)Nc2ccc3c(c2)OCCO3)nnc1-c1ccncc1`: 4.78%. The same measure for `C[C@H]1CCCCO[C@H](CN(C)C(=O)CCC(F)(F)F)[C@@H](C)CN([C@@H](C)CO)C(=O)c2cc(NC(=O)Cc3ccccc3)ccc2O1`: 6.65%; for `COc1ccc(C#Cc2ccc([C@H]3[C@@H](CO)N4CCCCN(C(=O)Nc5ccccc5)C[C@H]34)cc2)cc1`: 17.2%; for `CCCNC(=O)N1[C@@H]2Cn3c(ccc(-c4ccc(OC)cc4)c3=O)[C@H]1[C@@H](C(=O)NC1CCC1)[C@@H]2CO`: 0.758%. Turning to `O=C(C1CC(=O)N(C2CCCCC2)C1)N1CCN(c2ccccc2)CC1` (stereo unspecified), the inhibition is 2.44%. Turning to `Clc1cccc(-c2nc(NCC3CCCO3)c3ccccc3n2)c1` (stereo unspecified), the inhibition was 15.1%.

Turning to `COc1cccc(S(=O)(=O)N2C[C@@H](O)COC[C@@H]3O[C@H](CC(=O)N4CCN(C)CC4)CC[C@H]32)c1`, the inhibition is 2.56%. As for `O=C(c1ccc(F)cc1)N1CC(=O)N2[C@H](C1)[C@@H](c1ccc(C#CC3CC3)cc1)[C@@H]2CO`, the inhibition was -6.65%.

Turning to `C#Cc1cc(N2CCN(C(=O)c3ccoc3)CC2)n2nc(-c3cccc(Cl)c3)cc2n1`, the inhibition was 53% (active). For the molecule `CC[C@]1(O)CC2CN(CCc3c([nH]c4ccccc34)[C@@](C(=O)OC)(c3cc4c(cc3OC)N(C=O)[C@H]3[C@@](O)(C(=O)OC)[C@H](OC(C)=O)[C@]5(CC)C=CCN6CC[C@]43[C@@H]65)C2)C1` (stereo partly specified), the inhibition is 61.7% (active). For `Nc1c(C(=O)Nc2ccc3c(c2)OCCO3)nnn1Cc1ccccc1` the value was -100%; for `COc1ccc(CNS(=O)(=O)c2cc(Br)ccc2Br)cc1`, -12%; for `COc1cnc(-c2ccccn2)nc1Oc1ccc(C(C)(C)C)cc1`, 18.9%. For `C=CCOc1ccc(/C=C2\SC(=S)N(CCC(=O)O)C2=O)cc1` the value was 78.5% (active). Take `CN(C)C(=O)[C@@H]1[C@@H](CO)[C@@H]2Cn3c(ccc(C4=CCCC4)c3=O)[C@H]1N2Cc1ccccn1`: the inhibition was -3.42%. For `C[C@@H]1CN([C@H](C)CO)C(=O)c2cc(C#Cc3cccc(F)c3)cnc2O[C@H]1CN(C)Cc1ccccn1` the value was 6.4%; for `CCCNC(=O)N1CCC2(CC1)CN(C(=O)c1cccnc1)[C@@H](CO)c1[nH]c3cc(OC)ccc3c12`, -3.43%. The same measure for `O=C(C[C@H]1C[C@H]2c3cc(NC(=O)C4CCC4)ccc3O[C@H]2[C@@H](CO)O1)NCc1ccc(Cl)cc1`: -0.922%; for `CCOC(=O)c1cccc(NC(=O)CCOc2ccccc2)c1`: -49.3%; for `O=C(/C=C/Sc1ncn[nH]1)c1ccc(Cl)cc1`: 67% (active). The same measure for `Cc1ccccc1S(=O)(=O)N1[C@@H]2CNC[C@H]1C2c1ccc(-c2cccnc2)cc1` (stereo partly specified): -4.81%; for `CCCN1C[C@@H](C)[C@H](OC)CN(C)C(=O)c2cc(NC(=O)CC)ccc2OC[C@@H]1C`: -0.843%; for `O=C(C[C@H]1C[C@@H]2c3cc(NC(=O)c4cccnc4)ccc3O[C@@H]2[C@@H](CO)O1)NCc1ccccc1F`: 6.33%. As to `CCOc1ccccc1N1CCN(C(=O)COc2ccc3c(C)cc(=O)oc3c2)CC1`, the inhibition was 6.43%. For `COc1cc(SC)ccc1C(=O)Nc1nc(C)cs1` the value was 76.2% (active). For `CC(C)NC(=O)N1[C@@H]2CN(C(=O)C3CCCCC3)c3ccccc3[C@@H]2[C@@H]1CO` the value was 1.34%; for `O=C(C[C@H]1C[C@H]2c3cc(NC(=O)c4ccc5c(c4)OCO5)ccc3O[C@H]2[C@@H](CO)O1)NCc1cccc(F)c1`, -0.435%. The same measure for `C[C@@H]1CN([C@@H](C)CO)C(=O)c2cc(-c3ccncc3)cnc2O[C@@H]1CN(C)C(=O)C1CCCCC1`: -4.18%; for `C[C@@H]1C[C@@H]2O[C@H]2/C=C\C=C\C(=O)Cc2c(Cl)c(O)cc(O)c2C(=O)O1`: 76.6% (active); for `CNC[C@H]1OCCCC[C@@H](C)Oc2ccc(NC(=O)Nc3ccc(C(F)(F)F)cc3)cc2C(=O)N([C@H](C)CO)C[C@H]1C`: -7.97%. With `C[C@H]1CCCCO[C@@H](CN(C)Cc2ccc3c(c2)OCO3)[C@@H](C)CN([C@@H](C)CO)C(=O)c2cc(NC(=O)Nc3ccc(F)cc3)ccc2O1`, the inhibition was 73.8% (active). For `COc1ccccc1-c1cc(NC(C)=O)c2ncc(-c3ccc(F)cc3)n2c1`, the inhibition is 13.6%. The same measure for `COc1ccc2c3c(n(C)c2c1)[C@H](CO)N(S(=O)(=O)c1ccc(C)cc1)CC31CN(C(=O)c2ccccn2)C1`: -3.69%. On to `O=C(C[C@H]1C[C@@H]2c3cc(NC(=O)C4CCOCC4)ccc3O[C@@H]2[C@H](CO)O1)NCC1CC1`, for which the inhibition is 2.22%. On to `C[C@H](CO)N1C[C@H](C)[C@@H](CN(C)S(=O)(=O)c2cn(C)cn2)OCCCC[C@H](C)Oc2ccc(NC(=O)Cc3ccccc3)cc2C1=O`, for which the inhibition was 2.69%. As to `C[C@H](CO)N1C[C@H](C)[C@@H](CN(C)Cc2ccc(Cl)c(Cl)c2)Oc2ccc(NC(=O)Nc3ccc(C(F)(F)F)cc3)cc2CC1=O`, the inhibition was 72.5% (active). The same measure for `COc1ccccc1-c1ccc2n(c1=O)C[C@@H]1[C@@H](CO)[C@H](C(=O)NCc3ccccc3Cl)N[C@H]21`: -17.8%.
